sPLA2-III inh = Blocks human group III sPLA2 activity | inhibition, % at 12.2 µM | QFRET BODIPY PC-A2 liposome hydrolysis, fluorescence | 370,000 compounds, 0.56% hits | AID 743126 | Q9NZ20;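 active means inhibition above mean plus 3 SD of compounds lying within the high and low control bounds, cut at about 19% in these data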;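 further: 0% = median of test compound wells and 100% = no enzyme DMSO wells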
PLC-beta3 inh = PLC-beta3 (human) inhibition, primary screen; Purified PLC-beta3, fluorogenic substrate, fluorescence; inhibition, % at 12.2 µM; 370,000 compounds, 0.18% hits; in the data active means inhibition above about 11%;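 further: 0% = median of compound wells on plate and 100% = full blocker control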
proKLK7 act = activates the human kallikrein-7 zymogen; 370,000 compounds, 0.9% hits; activation, % at 7 µM; P49862; purified proKLK7, EDANS-DABCYL substrate fluorescence; 100% is mature enzyme control, 0% vehicle;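 active means activation above the mean of all tested compounds plus 3 SD, computed per campaign excluding outliers beyond control limits, cut at about 13% in these data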
PLC-gamma1 inh = inhibitors of human phospholipase C gamma1 | inhibition, % at 12.2 µM | P19174 | AID 720700 | 370,000 compounds, 0.84% hits | purified PLC-gamma1, fluorogenic substrate, fluorescence; in the data active means inhibition above about 9.5%
ADAM17 inh = inhibits human ADAM17; AID 720648; recombinant ADAM17, EDANS/DABCYL FRET peptide cleavage; P78536; inhibition, % at 6.95 µM; 370,000 compounds, 0.83% hits;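 active means inhibition above the mean of compounds lying between control limits plus 3 SD, set per campaign, cut at about 8.5% in these data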;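 further: 0% = DMSO-only wells as the low control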
ADAM10 inh = inhibits human ADAM10; 370,000 compounds, 0.62% hits; recombinant ADAM10, EDANS/DABCYL FRET peptide cleavage, 3 h; inhibition, % at 7 µM;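 active means inhibition above a per-campaign cutoff equal to the mean of compounds falling between control-based bounds plus 3 SD, cut at about 20% in these data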;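 further: 0% = DMSO wells while the 100% control is not disclosed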
ADAM10 confirm = human ADAM10 inhibition, confirmation; shares compounds with ADAM10 inh; ADAM10 QFRET peptide cleavage, EDANS fluorescence; inhibition, % at 6.95 µM; 2,100 compounds, 1% hits; AID 743208;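 active means inhibition above about 20% chosen separately for each screening run, limit read from the data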;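 further: 0% = DMSO wells and 100% = marimastat wells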
ADAM17 ctr = inhibits human ADAM17 in ADAM10 exosite counter-screen; inhibition, % at 6.95 µM; 2,100 compounds, 0.5% hits; shares compounds with ADAM10 inh; AID 743214; ADAM17 QFRET peptide cleavage, EDANS fluorescence;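 active means mean triplicate inhibition above the solvent-only control wells' mean plus 3 SD, cut at about 12% in these data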;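 further: 0% = DMSO wells and 100% = marimastat wells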
ADAM10 counter = counter-screen for ADAM17 exosite inhibitors: inhibitors of human ADAM10. shares compounds with ADAM17 inh. recombinant ADAM10, EDANS/DABCYL FRET peptide cleavage, 3 h. inhibition, % at 6.95 µM. 2,900 compounds, 47% hits. AID 743256;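 active means mean inhibition over the triplicate runs exceeds the activity threshold set in the earlier primary screen, cut at about 20% in these data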;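 further: 0% = DMSO wells and 100% = marimastat wells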
ADAM17 confirm = human ADAM17 inhibition, confirmation | shares compounds with ADAM17 inh | recombinant ADAM17, EDANS/DABCYL QFRET peptide cleavage | inhibition, % at 6.95 µM | 2,900 compounds, 65% hits;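 active means mean inhibition across replicates above the hit cutoff set in the primary screen, cut at about 8.5% in these data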;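 further: 0% = DMSO wells and 100% = marimastat wells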
The depositor's hits bear a star; nt = not tested or not shown; ! = a repeat was not active. Compounds with a hit are over-represented: about 3.4% of the library has one in this group of screens.

SMILES | sPLA2-III inh | PLC-beta3 inh | proKLK7 act | PLC-gamma1 inh | ADAM17 inh | ADAM10 inh | ADAM10 confirm | ADAM17 ctr | ADAM10 counter | ADAM17 confirm
Cc1ccc(NC(=O)COC(=O)C2(c3ccc(Cl)cc3)CCCC2)cc1 | -9 | 6 | 0 | 7 | 11* | 32* | 9 | 4 | 31* | 14*
CC1(C)CC(/C=C/c2ccccc2)=Nc2ccccc2N1 | 9 | -38 | -2 | -21 | -14 | -27 | nt | nt | nt | nt
C=CC[C@@H](CC(=O)N(CCO)Cc1ccccc1)C(=O)N[C@H](COC(=O)[C@@H](CC=C)Cc1ccc(F)cc1)c1ccccc1 | -45 | -1 | 0 | 6 | 15* | 34* | 9 | 4 | 33* | 17*
O=C(Nc1ccc(C(O)(C(F)(F)F)C(F)(F)F)cc1)c1ccc(Cl)c([N+](=O)[O-])c1 | -23 | 1 | 0 | 3 | 16* | 34* | 4 | 2 | 49* | 22*
Cn1c(=O)oc2cc(S(=O)(=O)N3CCN(CCO)CC3)ccc21 | 4 | 3 | 1 | 0 | 0 | -4 | nt | nt | nt | nt
C=CC[C@@H](CC(=O)N(CCO)Cc1ccccc1)C(=O)N[C@@H](COC(=O)[C@@H](CC=C)CC(=O)OC(C)(C)C)Cc1c[nH]c2ccccc12 | -59 | 3 | 0 | 6 | 22* | 45* | 7 | 1 | 41* | 21*
CCOC(=O)c1cc(-c2ccccc2C)nn1CC1CC(c2ccc(OC)cc2)=NO1 (stereo unspecified) | -2 | 3 | 1 | 5 | 10* | 21* | 5 | 1 | 18 | 10*
C=C(C)COc1ccc(-c2nc(N)nc(C(F)(F)F)c2-c2ccc(OC)cc2)c(O)c1 | -9 | -18 | 0 | -10 | -2 | 5 | nt | nt | nt | nt
O=C(NC(=S)Nc1nc(-c2ccc(Br)cc2)cs1)c1ccco1 | 6 | 8 | 0 | -1 | -2 | 7 | nt | nt | nt | nt
Cc1cccc(COc2ccccc2C(=O)N(C)CC(=O)Nc2cccc(F)c2)c1 | -24 | -1 | 0 | 7 | 11* | 23* | -1 | 0 | 16 | 13*
Cc1ccc(N(CC(=O)NCCc2ccc(F)cc2)S(=O)(=O)c2ccc(Cl)c([N+](=O)[O-])c2)c(C)c1 | -10 | 3 | 1 | 6 | 12* | 26* | 11 | 2 | 29* | 15*
CCCC(O)(c1ccc(Cl)cc1)C(CN1CCOCC1)c1ccc(Cl)cc1 (stereo unspecified) | 6 | -1 | 0 | 2 | 3 | 6 | nt | nt | nt | nt
Nn1c(SCc2ccc(Br)cc2)nnc1-c1n[nH]c2c1CCC2 | -2 | 5 | 0 | 2 | 3 | 4 | nt | nt | nt | nt
Cc1noc(C)c1COc1ccccc1C(=O)N(C)CC(=O)Nc1ccc(Cl)c(Cl)c1 | -39 | -6 | 0 | 9 | 9.9* | 23* | 3 | 0 | 32* | 13*
O=C(COC(=O)Cc1c[nH]c2ccccc12)Nc1cccc(Br)c1 | -124 | 2 | 1 | 0 | 11* | 26* | 4 | 1 | 7 | 8.9*
O=C(OCC#CCSc1nnc(-c2ccc3ccccc3c2)o1)c1cccs1 | -20 | -1 | nt | -1 | 1 | 4 | nt | nt | nt | nt
Cc1ccccc1NC(=O)c1cc(-c2ccco2)nc2ccccc12 | -5 | -444 | -178 | -315 | -167 | -434 | nt | nt | nt | nt
C=CC[C@H](CC(=O)N(CCO)Cc1ccccc1)C(=O)N[C@@H](COC(=O)[C@@H](CC=C)Cc1ccc(F)cc1)Cc1c[nH]c2ccccc12 | -132 | 3 | 1 | 0 | 14* | 37* | 7 | 3 | 45* | 25*

Bioassay records deposited in PubChem by The Scripps Research Institute Molecular Screening Center.
